Laboratory results as given in PubChem BioAssay AID504329 (Southern Research Specialized Biocontainment Screening …, 2011).
Out of some 340,000 compounds screened, about 1,000 (0.29%) were called active. These entries were drawn from the full list. Measured potencies and affinities stand elsewhere. Values without a mark were called inactive. No stated cut-off is given here; in the data, inconclusive means inhibition above about 27% without an active follow-up result; inactive means below that.

Test: H1N1 influenza NS1A inhibitors, functional cell based assay (AID 504329)
Conditions: percent inhibition, at 12.5 µM, active compounds read high

| SMILES | inhibition [%] |
| --- | --- |
| Cc1ccc(NCC(=O)N/N=C/c2cccn2C)cc1 | 1.43 |
| Cc1cc(N2CCN(CC(O)C(F)(F)F)CC2)c2ccccc2n1 (stereo unspecified) | 15.7 |
| CCC(CO)Oc1cc(NCc2cccc(C(F)(F)F)c2)c2ncn(C(C)C)c2c1 (stereo unspecified) | -6.24 |
| COCCN(CC1CCCN(C2Cc3ccccc3C2)C1)C(=O)CCC(C)=O (stereo unspecified) | -22.6 |
| CN(CC(=O)Nc1ccc(Cl)cc1F)C1=NS(=O)(=O)c2ccccc21 | 5.4 |
| COc1ccc(S(=O)(=O)Nc2ccc(NC(C)=O)cc2)cc1[N+](=O)[O-] | 9.65 |
| Clc1ccc(CNc2ccc(N3CCN(Cc4ccccc4)CC3)cc2)cc1 | 20.5 |
| CCOc1ccc(CNc2ccc(N3CCCC3)cc2)cc1 | 21.7 |
| CCOc1c(Cl)cc(CNc2ccc(N3CCCC3)cc2)cc1OC | 15.9 |
| COc1cc(CNc2ccc(N3CCCC3)cc2)cc(Cl)c1OC | 21.3 |
| COc1ccc(C(=O)Nc2ccc(N3CCN(C(=O)C(C)C)CC3)cc2)cc1[N+](=O)[O-] | -5.48 |
| CCOC(=O)C1CCCN(CCC(=O)Nc2ccc(F)c(F)c2)C1 (stereo unspecified) | -6.65 |
| c1ccc(CSC2=NCCCN2)cc1 | 5.1 |
| Cc1ccc(NC(=O)CSc2nc3ccccc3c(=O)n2CCCC(=O)N2CCCC2)cc1 | -0.44 |
| CCN(CC)c1ccc(/C=C2/C(=O)ON=C2C)cc1 | 22.3 |
| CC1=NN(c2cccc(F)c2)C(=O)/C1=C/c1ccc(N(C)C)cc1 | 15.2 |
| COc1ccc(NC(=O)CN(C)CC(=O)NCCc2ccc(F)cc2)cc1 | -13.6 |
| COCCN(Cc1cc2cccc(C)c2n2nnnc12)C(=O)C(F)(F)F | -4.57 |
| CN(CCc1cn[nH]c1)Cc1nc(Cc2ccccc2)no1 | 3.23 |
| COc1cc(OC)cc(C(=O)Oc2c(CN3CCOCC3)cc(Cl)c3cccnc23)c1 | -7.03 |
| Oc1c(CN2CCOCC2)cc(-c2ccccc2)cc1CN1CCOCC1 | 9.91 |
| CN1CCN(Cc2ccc(OCc3ccccc3)cc2)CC1 | -2.13 |
| O=C(Oc1c(CN2CCOCC2)cc(Cl)c2cccnc12)c1ccccc1Cl | 13.5 |
| COc1ccc(CN2CCN(C)CC2)cc1OCc1ccccc1 | 0.12 |

| SMILES | inhibition [%] |
| --- | --- |
| O=C(Oc1c(CN2CCOCC2)cc(Cl)c2cccnc12)c1ccccc1 | -7.41 |
| COc1ccc(C(=O)Oc2c(CN3CCOCC3)cc(Cl)c3cccnc23)cc1 | 6.29 |
| Oc1c(CN2CCOCC2)cc(CN2CCOCC2)cc1CN1CCOCC1 | -23.8 |
| CC(/C=C1\SC(=S)N(CCC(=O)Nc2nc(C)cs2)C1=O)=C\c1ccccc1 | -4.32 |
| COc1ccc(/C=C/c2nc(C)c(-c3ccccc3)c(=O)[nH]2)cc1OC | 2.31 |
| CCOc1ccc(C2=CSC3=NCCN23)cc1[N+](=O)[O-] | -15.6 |
| CCOc1ccc(NC(=S)Nc2ccc(OCc3ccccc3)cc2)cc1 | 22 |
| CCCc1c(C(=O)Nc2ccc(F)cc2F)cnn1-c1ccccc1 | 2.03 |
| OC(COCc1ccccc1)CN1CCCC1 (stereo unspecified) | -16.3 |
| CC(C)Oc1cccnc1N(C)C1CCN(Cc2ccccc2)CC1 | 7.67 |
| COc1cc(C(=O)N(C)C2CCCN(Cc3ccccc3F)C2)cc(OC)c1OC (stereo unspecified) | -3.71 |
| Oc1c(CNc2ccccc2)cc(COCc2ccccc2)c2cccnc12 | -1.39 |
| COc1cc(CN2CCCCC2)ccc1OCc1ccccc1 | -0.75 |
| c1ccc(COc2cccc(CN3CCCCC3)c2)cc1 | 4.44 |
| CSc1ccc(CN(C)CC(=O)Nc2c(F)cccc2F)cc1 | 4.59 |
| CC(C)c1ccc(NC(=O)C2=NNC(=O)CC2)cc1 | 8.16 |
| O=C(CCCCC(=O)OCC1CCCO1)OCC1CCCO1 (stereo unspecified) | -25.2 |
| O=C1COc2ccccc2N1Cc1ccc(Cl)cc1 | -6.96 |
| Cc1c[n+](C)ccc1CC1C([N+](=O)[O-])=C[N-]c2ncnn21 (stereo unspecified) | -6.38 |
| O=C(Cc1ccc(O)cc1)NCCNC(=S)NCc1ccccc1 | -12.1 |
| O=Cc1c(-c2ccccc2)cc2oc3ccccc3cc1-2 | 10.8 |
| O=c1oc2ccccc2cc1-c1ccccc1 | -7.16 |
| Cc1ccc(NC(=O)C(NCc2ccccn2)c2ccccc2)cc1 (stereo unspecified) | -1 |
| S=C(NCc1ccccn1)Nc1ccccc1Cl | -10.4 |

| SMILES | inhibition [%] |
| --- | --- |
| O=C(NCc1ccccn1)Nc1ccccc1Cl | -1.88 |
| CCOc1ccc(NC(=O)NCc2ccccn2)cc1 | -5.82 |
| O=C(Cc1ccccn1)Nc1ccccc1 | -8.73 |
| CCOc1ccc(NC(=O)CC(c2ccccc2)c2ccc(F)cc2)cc1 (stereo unspecified) | -2.67 |
| Cc1cc(C)cc(NC(=O)c2ccc(S(=O)(=O)C(F)F)cc2)c1 | 15.2 |
| COC(=O)C(C)Sc1ccc2nnc(-c3ccccc3)n2n1 (stereo unspecified) | 0.68 |
| COc1ccc(NS(=O)(=O)c2ccc3oc(SCc4ccc(F)cc4)nc3c2)cc1 | -1.81 |
| O=C(O)c1cc(-c2cccs2)nn1-c1cccc(Cl)c1 | -3.66 |
| CC(C)CCNC(=O)CSc1nnc(-c2ccc(S(=O)(=O)N3CCCC3)cc2)n1C | 1.62 |
| O=C(CSc1n[nH]c(-c2cccs2)n1)NCCc1ccccc1 | -3.95 |
| COCCN=c1scc(-c2ccco2)n1/N=C/c1ccc(O)c(O)c1O | 13.4 |
| CN=c1scc(-c2cccs2)n1/N=C/c1ccc(O)c(O)c1O | 28.1 |
| Cc1ccc(S(=O)(=O)N2CCN(C(=O)C3CCCC3)CC2)cc1C | -7.76 |
| CCCC(=O)NC(c1ccc(Cl)cc1)c1ccc2cccnc2c1O (stereo unspecified) | -7.24 |
| CCCCC(=O)NC(c1ccc(N(CC)CC)cc1)c1ccc2cccnc2c1O (stereo unspecified) | 11.6 |
| CCCC(=O)NC(c1ccc(C(C)C)cc1)c1ccc2cccnc2c1O (stereo unspecified) | -11.7 |
| CCCCC(=O)NC(c1ccc(C(C)C)cc1)c1ccc2cccnc2c1O (stereo unspecified) | -9.31 |
| CCCC(=O)NC(c1ccc(C)cc1)c1ccc2cccnc2c1O (stereo unspecified) | 4.97 |
| CCCCC(=O)NC(c1ccccc1)c1ccc2cccnc2c1O (stereo unspecified) | 17.1 |
| CCc1cc(C(=O)N2CCCC(C(=O)c3ccc(Oc4ccccc4)cc3)C2)n(C)n1 (stereo unspecified) | -0.31 |
| COc1ccc(NC(=O)c2ccc(NC(=O)CN(C)CC(=O)Nc3c(C)cccc3C)cc2)cc1 | -7.57 |
| C/C=C\C=C\C(=O)N1CC2(CC(c3cccc(NC(=O)CC(c4ccccc4)c4ccccc4)c3)=NO2)C[C@H]1C(N)=O (stereo partly specified) | 2.26 |
| COCCCNC(=O)c1cc(=O)n(Cc2ccc(Cl)cc2)c2ccccc12 | 6.81 |
| CCCCCc1cc(=O)oc2c(C(CCN3CCCCC3)c3ccc(OC)cc3)c(OC)cc(OC)c12 (stereo unspecified) | 18.7 |

| SMILES | inhibition [%] |
| --- | --- |
| CCCCCc1cc(=O)oc2c(C(CCN3CCN(c4ccccc4)CC3)c3ccc(N(C)C)cc3)c(OC)cc(OC)c12 (stereo unspecified) | -11.8 |
| CCCCCc1cc(=O)oc2c(C(CCN(CC)CC)c3cc(OC)c(OC)c(OC)c3)c(OC)cc(OC)c12 (stereo unspecified) | 9.43 |
| CCCCCc1cc(=O)oc2c(C(CCN3CCCC(C)C3)c3ccc4c(c3)OCO4)c(OC)cc(OC)c12 (stereo unspecified) | 16.4 |
| CCCCCc1cc(=O)oc2c(C(CCN3CCCC(C)C3)c3ccc(OC)cc3)c(OC)cc(OC)c12 (stereo unspecified) | 8.01 |
| CCCCCc1cc(=O)oc2c(C(CCN(CC)CC)c3ccc(OC)cc3)c(OC)cc(OC)c12 (stereo unspecified) | 5.11 |
| Nc1nnc(SCC(=O)NCCNC(=O)CSc2nnc(N)s2)s1 | -11.3 |
| Cc1noc(-c2ccc(Cl)cc2)c1C(=O)O/N=C(\N)c1ccc(C(C)(C)C)cc1 | 12.5 |
| O=C(CN1CCCCC1)N=Nc1c(O)[nH]c2ccccc12 | -8.88 |
| Cc1ccc(-c2nnc(N3CCCCC3)c3ccccc23)cc1S(=O)(=O)N(C)C | -3.68 |
| CS(=O)(=O)Oc1ccc2c(c1)O/C(=C\c1cccc([N+](=O)[O-])c1)C2=O | 7.03 |
| CS(=O)(=O)c1ccc(S(=O)CC(=O)OCc2ccccc2)c([N+](=O)[O-])c1 (stereo unspecified) | 11.4 |
| COc1ccccc1OCCOC(=O)Nc1ccccc1 | -11.2 |
| COc1cc(/C=C2/C(=O)N(c3ccc(Br)cc3)N=C2C)cc(OC)c1OC | 3.78 |
| COc1cc(/C=C2/C(=O)N(c3ccc(C(=O)O)cc3)N=C2C)cc(OC)c1O | 13.2 |
| O=C1/C(=C\c2ccc(O)c(O)c2)C(c2ccccc2)=NN1c1ccccc1 | 23.5 |
| COc1cc(/C=C2\C(=O)N(c3ccc(NC(C)=O)cc3)N=C2c2ccccc2)ccc1O | 12.5 |
| CCOC(=O)C1CCC(CN(Cc2ccccc2)S(=O)(=O)c2ccc([N+](=O)[O-])cc2)CC1 (stereo unspecified) | 6.67 |
| CCOC(=O)c1ccc(COc2ccc(C(C)C)cc2)o1 | -6.49 |
| COc1ccccc1C=NN1C(=O)CSC1=S | 1.86 |
| O=C1CSC(=S)N1N=Cc1cccc2ccccc12 | 13.2 |
| Cc1ccccc1/C=N/N1C(=O)CSC1=S | -0.54 |
| CCOc1cccc(/C=N/N=C/c2cccc(OCC)c2O)c1O | -10.6 |
| CCOc1cccc(/C=N/N2C(C)CCCC2C)c1O (stereo unspecified) | -10.1 |
| O=C1CSC(=S)N1/N=C/c1ccc(O)c(O)c1O | -1.09 |
